Experimental data taken from PubChem BioAssay AID1458 (National Center for Advancing Translational Sciences (NCATS), 2008).
The campaign covered roughly 210,000 compounds. About 5,900 (2.8%) were called active. A call without a number means that no potency is given here. Roughly 5% stayed inconclusive and do not appear here. This is one part of a sample in which actives are shown more often than they occur. Calls come from the whole dose curve; as a rule, active = well fitted activation curve with a large enough effect; inconclusive = small, poorly fitted or top-dose-only effect; inactive = no such curve, though single readings can be large or run the other way.

assay: qHTS Assay for Enhancers of SMN2 Splice Variant Expression; details: HEK293 SMN2-luciferase splicing reporter, luminescence, 30-36 h; series mostly up to 46.1 µM; note: nearly all actives have a fitted effect of over 55% in size
Excerpt: NIH Chemical Genomics Center [NCGC] NIH Molecular Libraries Probe Production centers Network [MLPCN] MLPCN Grant: R03 MH084179-01 Assay Submitter (PI): Elliot Androphy NCGC Assay Overview: Spinal muscular atrophy (SMA) is caused by insufficient levels of the survival motor neuron protein SMN. The SMN locus on chromosome 5q13 contains two inverted copies of SMN called SMN1 and SMN2 which are 99% identical at the amino acid level. SMN1 is a fully functional protein and SMN2 skips exon 7 90% of the time. Skipping of exon 7 produces non-functional protein product. 10% of the SMN2 protein includes exon 7 and is fully functional. In the SMA disease state, mutations in the SMN1 locus are the cause of the disease state. Because only 10% of SMN2 is of the fully functional form, it is not sufficient to overcome the deficiency produced by the loss of the SMN1 product. A therapy that either increase the amount of SMN2 product made or to increase the inclusion of exon 7 has been proposed for the treatment of SMA. We have designed an assay to identify small molecules that can increase the amount of functional SMN2 product by appending a luciferase reporter gene after the native SMN2 gene, such that inclusion of exon 7 in the expressed product places the luciferase sequence in frame, thus generating functional luciferase enzyme.
NCGC Assay Protocol Summary: This screen utilizes a luciferase reporter gene assay, combining the promoter and splicing based cassettes in tandem with the major portion of the native SMN2 cDNA, and then transfected into HEK293 cells. Compounds that increase luciferase signal presumably enhance expression of the functional SMN2 splice variant. Passaging media contained DMEM w/ glutamax (+phenol red) 10% FCS, 1x pen/strep, 200 ug/ml hygro, 1x sodium pyruvate. Assay media contained DMEM w/ glutamax (-phenol red) 10% FCS, 1x pen strep, 1x pyruvate Sequence, Parameter, Value, Description (1) Cells, […], 2000 cells/well, 1536 TC treated White solid bottom plate (2) Time, 10-12 hours, 37C 5% CO2 (3) Compound, 23 nl, MLSMR Library (4) Control Compound, 23 nL, Sodium butyrate st 4.5mM (final) conc (5) Time, 30-36 hours, 37C 5% CO2 (6) Reagent, 3 ul, One Glo (TM) from Promega (7) Time, 5-15 minutes, Room temp (8) Detector, Viewlux: luminescent read, 60 second integration, high speed 2x binning Keywords: Spinal muscular atrophy, SMA, SMN2, high throughput screening, MLSMR, MLPCN, NIH Roadmap, qHTS and NCGC
Potency is the fitted concentration of half-maximal effect.

| SMILES | Potency | activity change, positive = activation |
| --- | --- | --- |
| CC(C)=CCC[C@]1(C)[C@@H](CC=C(C)C)C[C@@]2(CC=C(C)C)C(=O)[C@]1(C(=O)C(C)C)C(=O)C(CC=C(C)C)=C2O | inactive | – |
| CC(=O)c1c(O)c(C)c(O)c(Cc2c(O)c3c(c(C(=O)/C=C/c4ccccc4)c2O)OC(C)(C)C=C3)c1O | inactive | – |
| CC[C@]1([C@H]2O[C@@H]([C@@H]3O[C@](O)(CO)[C@@H](C)C[C@H]3C)C[C@H]2C)CC[C@@H]([C@]2(C)CC[C@@]3(C[C@@H](O)[C@@H](C)[C@@H]([C@H](C)[C@H](OC)[C@H](C)C(=O)O)O3)O2)O1 | inactive | – |
| c1ccc(Cc2nn3c(Cn4cnc5ccccc54)nnc3s2)cc1 | inactive | – |
| CC(C)(C)c1ccc(OC(=O)N2CCCCC2)cc1 | 12.6 µM (active) | – |
| N#CC(C#N)=Cc1cc(O)c(O)c([N+](=O)[O-])c1 | inactive | – |
| COc1cccc(C(=O)Nc2ccc(-c3cc(C(F)(F)F)nn3-c3ccccc3)cc2)c1 | inactive | – |
| O=C(OCC(=O)c1cccs1)C1=COCCO1 | 14.1 µM (active) | – |
| CO[C@@H]1C[C@@H](C[C@H]2CC[C@H](C)[C@@H]([C@@H](C)C(=O)O)O2)O[C@]2(O[C@](C)([C@H]3CC[C@@](C)(C4OC([C@H]5O[C@@](O)(CO)[C@H](C)C[C@@H]5C)C[C@@H]4C)O3)C[C@H]2C)[C@@H]1C (stereo not given in full) | inactive | – |
| Cn1c(=O)oc2cc(S(=O)(=O)N3CCC(C(=O)Nc4ccc(OC(F)(F)F)cc4)CC3)ccc21 | inactive | – |
| CC(=O)Oc1ccccc1C(=O)Nc1ncc([N+](=O)[O-])s1 | 12.6 µM (active) | – |
| O=C(Nc1cccc(OC(=O)N2CCCCC2)c1)N1CCOCC1 | inactive | – |
| CC(C)(C)C(O)(CCc1ccc(Cl)cc1)Cn1cncn1 (stereo not given) | inactive | – |
| O=C(OCC1O[C@@H](OC(=O)c2cc(O)c(O)c(O)c2)[C@@H](OC(=O)c2cc(O)c(O)c(O)c2)[C@@H](OC(=O)c2cc(O)c(O)c(O)c2)[C@@H]1OC(=O)c1cc(O)c(O)c(O)c1)c1cc(O)c(O)c(O)c1 (stereo not given in full) | inactive | – |
| CCCCCCCCCc1ccc(OCCOCCOCCOCCOCCOCCOCCOCCOCCO)cc1 | inactive | – |
| NCC[Se][Se]CCN | – | -13.3% [at 9.22 µM] (inactive) |
| O=C(Nc1cccc(F)c1)N1CC[C@@]2(CCCN(C(=O)Oc3ccccc3)C2)C1 | inactive | – |
| Cc1ncoc1C(=O)NCCC(c1ccccc1)c1ccccc1 | inactive | – |
| CC(C)Oc1ccc(NC(=O)c2cc3ccccc3o2)cc1 | 2.51 µM (active) | – |
| C[N+](C)(C)CCOP(=O)([O-])OC[C@H](O)CO | inactive | – |
